A short description of assay [1]: antimalarial activity against Dd2 strain (AID 2302;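 active means growth inhibition above 50% at the single 2 µM test dose, taken to imply half-maximal potency below 2 µM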;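 further: 0% = DMSO untreated growth and 100% = chloroquine plus artemisinin killed control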). The note with it: P. falciparum Dd2 in RBCs, LDH growth readout, 72 h; at 2 µM; hits give high values.
The nature of assay [2]: HepG2 cytotoxicity, primary screen, cytotoxicity control for P. falciparum antimalarial project, cell-based, ATP luminescence (AID 2303;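 active means inhibition above 50%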;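 further: 0% = DMSO wells and 100% = digitonin-killed cells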). The note with it: HepG2 viability, 24-48 h, at 10 µM, hits give high values.
In assay [3] the target is L-lactate dehydrogenase (Plasmodium falciparum (isolate CDC / Honduras)) (UniProt Q27743). Description: PfLDH activity inhibition – cell lysate, 3D7 strain, counter-screen for P. falciparum growth inhibition project (AID 2304).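 Further: 0% = vehicle and 100% = reference inhibitor.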 The note with it: P. falciparum 3D7 crude extract, LDH APAD/NBT absorbance; at 2 µM; hits give high values.
Assay [4] in a line: inhibition of 3D7 malaria parasite growth – strain 3D7 (AID 2306).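 Further: 0% = DMSO wells and 100% = chloroquine plus artemisinin control wells.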 Particulars: P. falciparum 3D7 erythrocytic growth, LDH absorbance, 72 h; at 2 µM; hits give high values.
Assay [5] addresses Calcium-dependent protein kinase 1 (Plasmodium falciparum (isolate 3D7)) (UniProt P62344). Description: PfCDPK1 kinase inhibitors, biochemical, TCAMS library (AID 1159585; cut-off not given, nearly all actives have IC50 up to about 0.98 µM;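 further: inhibitors leave more ATP so luminescence rises with inhibition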). The note with it: recombinant PfCDPK1, Kinase-Glo ATP depletion luminescence. In general terms: Kinase-Glo reads ATP consumption through a luciferase reaction.
Assay [6] has as its target Plasmodium falciparum protein kinase 6 (PK6, PF3D7_1337100) (UniProt Q8IDW1). Description: PfPK6 kinase inhibitors, biochemical, TCAMS library (AID 1159586). Particulars: recombinant PfPK6, Kinase-Glo ATP depletion luminescence.
Assay [7] concerns the target Protein kinase 7 (PK7), Plasmodium falciparum 3D7 (PF3D7_0213400) (UniProt Q7YTF7). Description: inhibition of Plasmodium PK7 catalytic activity – biochemical, TCAMS antimalarial set, Kinase-Glo luminescence (AID 1159587). Particulars: recombinant PfPK7, Kinase-Glo ATP depletion luminescence.
In assay [8] the target is Calcium-dependent protein kinase 4 (Plasmodium falciparum (isolate 3D7)) (UniProt Q8IBS5). Nature of the assay: PfCDPK4 kinase inhibitors, biochemical, TCAMS library (AID 1159588; cut-off not given, nearly all actives have IC50 up to about 0.91 µM). Particulars: recombinant PfCDPK4, Kinase-Glo ATP depletion luminescence.

A number with no mark means an inactive call. For some of these results: Entries with a potency or affinity are not part of this list. Calls of active or inactive are those of the source. Unless noted, how the calls were made is not given here.

Chain of Calcium-dependent protein kinase 4 (Plasmodium falciparum (isolate 3D7)) (Q8IBS5 whole entry, looked up): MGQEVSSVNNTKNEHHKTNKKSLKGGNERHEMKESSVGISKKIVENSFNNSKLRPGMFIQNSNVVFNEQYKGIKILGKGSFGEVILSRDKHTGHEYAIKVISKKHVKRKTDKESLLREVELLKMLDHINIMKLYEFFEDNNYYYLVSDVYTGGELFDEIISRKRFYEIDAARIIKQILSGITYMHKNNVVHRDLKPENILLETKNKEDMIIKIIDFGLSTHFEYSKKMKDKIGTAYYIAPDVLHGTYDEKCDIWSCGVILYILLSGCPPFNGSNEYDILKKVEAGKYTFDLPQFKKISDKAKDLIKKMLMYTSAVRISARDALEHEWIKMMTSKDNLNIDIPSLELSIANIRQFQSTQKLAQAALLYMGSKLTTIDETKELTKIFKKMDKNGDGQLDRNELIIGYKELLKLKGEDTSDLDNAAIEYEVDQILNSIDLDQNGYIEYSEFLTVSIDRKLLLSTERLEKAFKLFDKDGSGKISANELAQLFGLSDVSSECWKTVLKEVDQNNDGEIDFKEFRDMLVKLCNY
Chain of Protein kinase 7 (PK7), Plasmodium falciparum 3D7 (PF3D7_0213400) (Q7YTF7 1-343): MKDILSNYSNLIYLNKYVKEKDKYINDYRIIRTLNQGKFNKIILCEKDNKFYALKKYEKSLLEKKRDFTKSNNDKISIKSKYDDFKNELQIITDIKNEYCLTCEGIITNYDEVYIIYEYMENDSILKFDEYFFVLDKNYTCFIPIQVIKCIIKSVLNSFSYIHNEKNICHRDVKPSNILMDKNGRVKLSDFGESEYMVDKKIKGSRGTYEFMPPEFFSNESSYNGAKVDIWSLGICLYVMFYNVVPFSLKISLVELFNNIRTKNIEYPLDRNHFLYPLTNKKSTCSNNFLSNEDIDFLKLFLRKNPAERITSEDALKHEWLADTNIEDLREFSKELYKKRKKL
Chain of Plasmodium falciparum protein kinase 6 (PK6, PF3D7_1337100) (Q8IDW1 1-305): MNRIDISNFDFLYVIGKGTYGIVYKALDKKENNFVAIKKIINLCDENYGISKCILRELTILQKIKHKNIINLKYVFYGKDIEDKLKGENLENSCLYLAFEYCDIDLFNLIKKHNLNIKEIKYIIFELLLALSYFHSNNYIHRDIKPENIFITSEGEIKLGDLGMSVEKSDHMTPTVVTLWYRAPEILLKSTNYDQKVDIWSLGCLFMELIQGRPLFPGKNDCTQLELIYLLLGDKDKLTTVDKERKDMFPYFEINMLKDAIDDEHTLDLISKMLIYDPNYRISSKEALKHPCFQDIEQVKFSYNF
Chain of L-lactate dehydrogenase (Plasmodium falciparum (isolate CDC / Honduras)) (Q27743 whole entry, looked up): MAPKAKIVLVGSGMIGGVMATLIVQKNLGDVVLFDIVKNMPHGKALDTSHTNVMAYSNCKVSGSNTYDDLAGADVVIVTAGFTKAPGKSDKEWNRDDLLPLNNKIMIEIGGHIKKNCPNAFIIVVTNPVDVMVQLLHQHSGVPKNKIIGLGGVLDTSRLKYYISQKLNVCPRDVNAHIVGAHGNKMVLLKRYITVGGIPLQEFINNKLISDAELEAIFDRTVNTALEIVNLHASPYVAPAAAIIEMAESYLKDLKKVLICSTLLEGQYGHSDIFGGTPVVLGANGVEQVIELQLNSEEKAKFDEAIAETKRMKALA
Chain of Calcium-dependent protein kinase 1 (Plasmodium falciparum (isolate 3D7)) (P62344 whole entry, looked up): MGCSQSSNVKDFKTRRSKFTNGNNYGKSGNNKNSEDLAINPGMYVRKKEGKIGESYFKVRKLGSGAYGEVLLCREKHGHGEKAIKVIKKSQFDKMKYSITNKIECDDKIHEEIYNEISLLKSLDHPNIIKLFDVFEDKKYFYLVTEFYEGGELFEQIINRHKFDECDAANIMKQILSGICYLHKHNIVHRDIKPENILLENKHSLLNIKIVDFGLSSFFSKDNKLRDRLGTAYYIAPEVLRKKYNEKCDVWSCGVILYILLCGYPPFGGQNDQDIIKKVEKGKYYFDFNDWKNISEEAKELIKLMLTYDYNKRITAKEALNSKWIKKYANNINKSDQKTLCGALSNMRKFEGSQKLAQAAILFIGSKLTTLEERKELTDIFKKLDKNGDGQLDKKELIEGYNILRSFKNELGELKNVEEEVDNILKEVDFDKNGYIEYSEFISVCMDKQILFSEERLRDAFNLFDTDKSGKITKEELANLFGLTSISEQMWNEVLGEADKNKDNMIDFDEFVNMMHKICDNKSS

The inhibition is the drop in the measured response relative to a control, in per cent. As for `CCCCCCCNC(=O)NCC1CCCN(CCCCCNC(=O)/C=C/c2ccc(Cl)c(Cl)c2)C1` (stereo not given), the results for the growth inhibition in assay [1] and in assay [4] were 7% and 86% (active), respectively. Besides, the inhibition in assay [2] is 98% (active); in assay [3], -1%. Moreover, the result in assay [5], in assay [6], in assay [7] and in assay [8] was inactive.
On to `N#Cc1ccc(-c2ccc(C(=O)NC3CCN(CCN4CCC(c5cn(CCO)c6ccccc56)CC4)CC3)cc2)cc1`, for which the growth inhibition is 79% (active) in assay [1] and 100% (active) in assay [4]. The inhibition in assay [2] is 30%; in assay [3] it was -2%. Further, the result in assay [5], in assay [6], in assay [7] and in assay [8] was inactive.
Regarding `CC(C)COc1ccc(Cl)cc1Cc1ccc(-c2nc3ccc(CCN(C)C)cc3[nH]2)o1`, the growth inhibition in assay [1] was 7%; in assay [4], 92% (active). Also, the inhibition in assay [2] is 10%; in assay [3] it was 3%. Further, the outcome in assay [5], in assay [6], in assay [7] and in assay [8] was inactive.
`Cc1nnc(Sc2ncnc3scc(-c4ccc(F)cc4)c23)s1`: the figures for the growth inhibition in assay [1] and in assay [4] were 50% (active) and 99% (active), respectively. Besides, the values for the inhibition in assay [2] and in assay [3] were 13% and 4%, respectively. Moreover, the outcome in assay [5], in assay [6], in assay [7] and in assay [8] was inactive.
For `CCc1cccc(C)c1-n1nc(-c2cc(C(C)(C)C)oc2C)cc1N`, the growth inhibition in assay [1] and in assay [4] was 95% (active) in each case. The inhibition is 4% in assay [2] and 5% in assay [3]. For the same molecule, the outcome in assay [5], in assay [6], in assay [7] and in assay [8] was inactive.
`c1ccc(CCNCc2ccc(-c3ccc(CNCc4ccc5c(c4)OCO5)cc3)nc2)cc1`: the values for the growth inhibition in assay [1] and in assay [4] were 67% (active) and 94% (active), respectively. Further, the results for the inhibition in assay [2] and in assay [3] were 24% and 5%, respectively. Further, the outcome in assay [5], in assay [6], in assay [7] and in assay [8] was inactive.
On to `O=C(/C=C/c1cccc(Cl)c1)NCCCCCN1CCC(c2c[nH]c3ccccc23)CC1`, for which the growth inhibition in assay [1] was 17%; in assay [4] it was 89% (active). The inhibition in assay [2] is 46%; in assay [3], -2%. Also, the outcome in assay [5], in assay [6], in assay [7] and in assay [8] was inactive.
`Nc1ccc(-c2ccc(NC(=O)Nc3ccccc3)cc2)cn1`: the growth inhibition in assay [1] was 93% (active); in assay [4], 91% (active). The inhibition in assay [2] is -3%; in assay [3], -1%. Further, the outcome in assay [5], in assay [6], in assay [7] and in assay [8] was inactive.
With `COc1ccc2[nH]cc(C3CCN(CCCCNC(=O)c4ccc(NC(=O)c5ccc(Cl)cc5)cc4)CC3)c2c1`, the growth inhibition was 16% in assay [1] and 98% (active) in assay [4]. For the same molecule, the values for the inhibition in assay [2] and in assay [3] were 17% and 3%, respectively. Also, the result in assay [5], in assay [6], in assay [7] and in assay [8] was inactive.
Consider `CCCc1ccc(C2CCN(CCCCNC(=O)c3ccc(NC(=O)c4ccc(Cl)cc4)cc3)CC2)cc1`, for which the growth inhibition in assay [1] and in assay [4] was 100% (active) each time. The inhibition is 39% in assay [2] and 1% in assay [3]. The result in assay [5], in assay [6], in assay [7] and in assay [8] was inactive.
Consider `CC(Cc1ccc(NC(=O)c2ccc(NCCc3ccccc3)cc2)cc1)NCCc1cccc(Cl)c1` (stereo not given), for which the growth inhibition in assay [1] is 1%; in assay [4], 92% (active). In addition, the figures for the inhibition in assay [2] and in assay [3] were 25% and 4%, respectively. The outcome in assay [5], in assay [6], in assay [7] and in assay [8] was inactive.
Turning to `COc1ccc2nccc([C@@H](O)CN3CCC(NCc4cc5cccc6c5n(c4=O)CCC6)CC3)c2c1`, the results for the growth inhibition in assay [1] and in assay [4] were 97% (active) and 98% (active), respectively. In addition, the figures for the inhibition in assay [2] and in assay [3] were 33% and 1%, respectively. Moreover, the outcome in assay [5], in assay [6], in assay [7] and in assay [8] was inactive.
`CC1(C)CCCC(=Cc2ccc(Br)cc2)C1(O)Cn1ccnc1` (stereo not given): the figures for the growth inhibition in assay [1] and in assay [4] were 69% (active) and 99% (active), respectively. Moreover, the inhibition in assay [2] is 7%; in assay [3], 0%. Besides, the result in assay [5], in assay [6], in assay [7] and in assay [8] was inactive.
Turning to `CCN(CCCN1CCCC1)c1cc(C)nc(Nc2ccc(Cl)cc2)n1`, the growth inhibition is 12% in assay [1] and 100% (active) in assay [4]. Also, the figures for the inhibition in assay [2] and in assay [3] were 5% and 1%, respectively. Also, the outcome in assay [5], in assay [6], in assay [7] and in assay [8] was inactive.
In the case of `CCCc1c(Cl)cc(CNCCCNc2nc3ccncc3[nH]2)cc1Cl`, the growth inhibition is -5% in assay [1] and 98% (active) in assay [4]. Further, the inhibition in assay [2] was 23%; in assay [3] it was -5%. Besides, the result in assay [5], in assay [6], in assay [7] and in assay [8] was inactive.
As for `COc1ccc(CNC(=O)NC2CCN(c3ccnc(Nc4ccc(OC)cc4)n3)C2)cc1` (stereo not given), the values for the growth inhibition in assay [1] and in assay [4] were 80% (active) and 87% (active), respectively. Further, the inhibition in assay [2] was 27%; in assay [3], 1%. Moreover, the result in assay [5], in assay [6], in assay [7] and in assay [8] was inactive.
As to `COc1ccc(Br)cc1C1Nc2ccc3ccccc3c2C2=C1C(=O)CC(c1ccccc1)C2` (stereo not given), the values for the growth inhibition in assay [1] and in assay [4] were 96% (active) and 101% (active), respectively. Besides, the inhibition in assay [2] is 25%; in assay [3] it was 4%. Further, the outcome in assay [5], in assay [6], in assay [7] and in assay [8] was inactive.
On to `Cc1cc(NCc2ccccc2)nc(NCc2ccccc2)n1`, for which the growth inhibition is 18% in assay [1] and 91% (active) in assay [4]. Moreover, the inhibition in assay [2] is 21%; in assay [3] it was 5%. The result in assay [5], in assay [6], in assay [7] and in assay [8] was inactive.
For the molecule `CC1(C)N=C(N)N=C(N)N1O`, the growth inhibition is 1% in assay [1] and 93% (active) in assay [4]. In addition, the inhibition was 7% in assay [2] and -5% in assay [3]. For the same molecule, the outcome in assay [5], in assay [6], in assay [7] and in assay [8] was inactive.
On to `O=C(N[C@@H](Cc1ccccc1)C(=O)NC1CCCCCC1)c1ccc(O)c(-c2cccc(C(F)(F)F)c2)c1`, for which the growth inhibition is 70% (active) in assay [1] and 98% (active) in assay [4]. Also, the inhibition in assay [2] is -10%; in assay [3] it was -1%. In addition, the result in assay [5], in assay [6], in assay [7] and in assay [8] was inactive.
